Entries with a potency or affinity are not part of this list. Records with an inconclusive call do not appear. Active and inactive are the calls of the source.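 How the source made its calls: active means samples whose fitted half-maximal inhibition concentration is no more than ten times the top valid dose tested; inconclusive means flat response between -70 and -30, or invalid curve fit; inactive means flat within 30 of zero, potency above limit, or signal rising.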
These compounds were tested against Trypsin (Sus scrofa) (UniProt P00761) (assay: porcine trypsin inhibitors, dose response, selectivity assay for Rce1 protease inhibitor project, biochemical, quenched peptide fluorescence, cherry-pick (AID 488789)). Details: quenched peptide cleavage fluorescence; series mostly up to 10 µM; activity change, negative = inhibition: at the top concentration.
Sequence of Trypsin (Sus scrofa) (P00761 whole entry, looked up): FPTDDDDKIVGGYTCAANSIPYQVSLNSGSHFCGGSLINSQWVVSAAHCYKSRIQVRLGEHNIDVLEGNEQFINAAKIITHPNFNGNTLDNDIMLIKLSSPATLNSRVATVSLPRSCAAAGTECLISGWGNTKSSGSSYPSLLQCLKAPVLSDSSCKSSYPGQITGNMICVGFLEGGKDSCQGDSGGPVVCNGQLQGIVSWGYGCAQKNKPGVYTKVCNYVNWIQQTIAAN

Activity change, negative = inhibition, inactive:
CN(C(=O)COC(=O)c1cc([N+](=O)[O-])ccc1Sc1ccccc1)C1CCS(=O)(=O)C1 (stereo not drawn) 12.2%
CCOC(=O)C1=C(C)OC(N)=C(C#N)C1c1cc2c(cc1[N+](=O)[O-])OCO2 (stereo not drawn) 8.41%
Cc1cccc(N2C(=O)c3cccc4c(N5CCCCC5)c([N+](=O)[O-])cc(c34)C2=O)c1C 10.5%
COc1ccccc1-c1nnc2sc(-c3ccc(N(C)C)cc3)nn12 -5.89%
CS(=O)(=O)Nc1ccccc1C(=O)NCc1ccccc1Cl 10.6%
CCC(=O)Nc1cc(-c2nn(CC(=O)N3CCCCC3)c(=O)c3ccccc23)ccc1N1CCOCC1 -2.62%
O=C(Nc1ccc(N2CCOCC2)c(Cl)c1)c1cc2ccccc2o1 8.34%
CC(C)c1ccc(NC(=O)COc2nncc3ccccc23)cc1 3.74%
CC(C)N1CCN(Cc2ccc(OCc3ccccc3)cc2)CC1CCO (stereo not drawn) 13.1%
COc1ccc(CN2CCN(C(c3ccc(F)cc3)c3ccc(F)cc3)CC2)c(OC)c1OC 5.69%
COCCN1C(=O)/C(=C/c2ccc(Oc3ccc([N+](=O)[O-])cn3)c(OC)c2)SC1=Nc1ccccc1 10.9%
O=C(COc1ncnc2cc([N+](=O)[O-])ccc12)NC(=O)NC1CCCCC1 2.26%
CS(=O)(=O)c1ccc(C(=O)OCC(=O)N(CCc2ccccc2)Cc2ccccc2)cc1 15.7%
Cc1cc(N)c2cc(NC(=O)/C=C/c3ccccc3Cl)ccc2n1 14.5%
Cc1nc(SC(C(=O)c2ccccc2)c2ccccc2)nc2ccccc12 (stereo not drawn) 3.6%
COc1ccccc1CC(=O)Nc1ccc2c(C)cc(=O)oc2c1 -1.39%
COc1ccc(CCN(C)C(=O)c2ccc(S(=O)(=O)Nc3ccccc3C)cc2)cc1OC 9.33%
CN(C)c1cc(O)c(C(=S)Nc2ccccc2)c(N(C)C)c1 -3.16%
O=C(CCNC(=O)N1CC(=O)Nc2ccccc21)NCCc1cccc(F)c1 6.18%
Cn1c(CCNS(=O)(=O)c2ccccc2)nnc1SCc1cccnc1 5.5%
COc1ccc(OC)c(Cc2nnc(CCC(=O)N3CCN(C4CCCC4)CC3)o2)c1 -6.54%
Cc1cc(C)cc(N2CC(O)=C(c3nc4ccccc4c(=O)[nH]3)C2=N)c1 -4.42%
CC(C)c1cccc(OCC(=O)Nc2ccc(S(=O)(=O)Nc3ccccn3)cc2)c1 5.03%
COCc1c(C(=O)N/N=C/C2CC=CCC2)nnn1-c1nonc1N (stereo not drawn) 29.2%
Nc1nnnn1/N=C/c1ccccc1OCc1ccc(Cl)cc1Cl 0.248%
COc1ccc(C)cc1NC(=O)CN1C(=O)COc2ccc(S(=O)(=O)N3CCOCC3)cc21 5.03%
c1ccc(Nc2cccc(Nc3ccccc3)n2)cc1 19.8%
CCn1cc(C(=O)N[C@H](C)c2ccccc2)c(=O)c2cc(F)c(N3CCN(C)CC3)cc21 6.94%
O=C(c1cn(-c2ccccc2)nc1-c1cccs1)N1CCN(c2ccccc2)CC1 27.7%
COc1cccc(-c2csc(N3CCN(C(=O)NC45CC6CC(CC(C6)C4)C5)CC3)n2)c1 13.1%
COc1cccc(-c2cc(C(F)(F)F)n3ncc(S(=O)(=O)c4ccccc4)c3n2)c1 3.61%
Cc1ccccc1OC(C)C(=O)N1CCC(Cc2ccccc2)CC1 (stereo not drawn) 13.4%
COc1cc(C(=O)OCC(=O)Nc2ccc(SC(F)F)cc2)cc(OC)c1OC 1.57%
Cc1cc(C)cc(Nc2nc(-c3ccc(S(=O)(=O)N4CCCC4)cc3)cs2)c1 6.56%
CN1CCN(Cc2c(C(=O)N/N=C/c3cccc(Br)c3)nnn2-c2nonc2N)CC1 1.11%
CC(Cc1cccs1)NC(=O)Nc1ccc([N+](=O)[O-])cc1 (stereo not drawn) 13.2%
CSc1ccc(C(=O)C2CCCN(C(=O)c3cccnc3SC)C2)cc1 (stereo not drawn) 2.24%
CC(/C=N\NC(=O)CN1CCN(S(=O)(=O)c2ccc(C)cc2)CC1)=C\c1ccccc1 7.87%

From PubChem BioAssay AID488789 (Broad Institute, 2010)
